Among all 370,000 compounds or so, about 4,700 (1.3%) were called active. The sample as a whole holds a higher share of actives than the screen did. A number with no mark means an inactive call.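 Rule for the calls: active = inhibition above the plate cutoff, the mean of all test compounds on that plate plus 3 SD (cut at about 35% in these data); inactive = the rest.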
Assay: binders of r(CAG) RNA repeats, primary screen, biochemical, fluorescence (AID 651821);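 note: 0% = DMSO alone and 100% = 100 µM mitoxantrone as full dye displacement; higher means more dye released from RNA so lower well fluorescence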
Conditions: r(CAG) RNA repeat, TO-PRO-1 dye displacement fluorescence; at 3 µM; stronger effect = higher value
With `CCOc1ccc(-n2c(SCC(=O)Nc3cc(C)c(NC(=O)c4ccccc4)cc3OC)nnc2-c2cccs2)cc1` the inhibition was 10.2%.
`CCc1nn(CCCC(=O)NC(C)c2ccccc2)c(=O)c2cc3occc3n12` (stereo unspecified) showed an inhibition of -1.26%.
With `CC(=O)Nc1ccc(OC[C@@H](O)CN2CCC(C(O)(c3ccccc3)c3ccccc3)CC2)cc1` the inhibition was -1%.
Compound `CCOC(=O)c1c(C)nn(-c2ncccc2NC(=O)CCC(=O)O)c1C` has an inhibition of 3.15%.
For `O=C1CCC2(CCC(c3ccc(Cl)cc3)CC2)N1CCO` (stereo unspecified), the inhibition was 0.01%.
With `O=C(CCC1CCCN(Cc2ccc(O)c(Cl)c2)C1)NCc1ccccc1F` (stereo unspecified) the inhibition was -2.68%.
Work on `CN(C)CCCCCN(C)Cc1cc2ccccc2o1` yielded an inhibition of -1.3%.
In the case of `CCCCNC(=O)C[C@@H]1C(=O)N(CCc2ccc(Cl)cc2)C2=CCCC[C@]21C(=O)OCC`, the inhibition is reported as 0.46%.
In the case of `CCCCCCN1CCS(=O)(=O)N(Cc2ccc(C(F)(F)F)cc2)C(C(=O)OC)C1` (stereo unspecified), the inhibition is reported as 0.66%.
In the case of `O=C(N/N=C/c1sc(N2CCCCC2)nc1-c1cccs1)c1cccnc1`, the inhibition is reported as 5.88%.
With `NC(c1csc(NC(=O)Nc2cccc(C(F)(F)F)c2)n1)C1CCCCC1` (stereo unspecified) the inhibition was 35.2% (active).
In the case of `C=CC[C@]12C[C@@]3(O[C@H](c4ccc(C(F)(F)F)cc4)N=C3C[C@H](c3ccc(OC)cc3)[C@H]1C)N(C1CCN(Cc3ccccc3)CC1)C2=O`, the inhibition is reported as 5.05%.
For `O=C(O)c1cccc(NC(=O)c2cc(-c3cccc(Cl)c3)nc3ccccc23)c1`, the inhibition was 49.4% (active).
`Cc1ccc(-c2nnc(SCC(=O)Nc3ccc(Oc4ccccc4)cc3)n2Cc2ccco2)cc1` showed an inhibition of 10.4%.
In the case of `O=C(/C=C/c1ccc([N+](=O)[O-])o1)NNC(=O)c1ccc(F)cc1`, the inhibition is reported as 7.58%.
`COc1ccc(CSc2nnc(SCC(=O)Nc3ccccc3C(F)(F)F)s2)cc1` showed an inhibition of 0.71%.
For `CCCCOCCCNC(=O)C[C@H]1C[C@@]2(C(=O)OC)C(=C[C@H](COCc3ccccc3)O[C@@H]2C)N(Cc2cccc3ccccc23)C1=O`, the inhibition was 4.81%.
Work on `Cc1ccccc1CSc1nnc(-c2ccccc2)c(=O)[nH]1` yielded an inhibition of 6.58%.
`COc1cccc(CC(=O)N2CCN(C(=O)C(=O)c3cccc(C(F)(F)F)c3)CC2)c1` gave an inhibition of -1.34%.
`COc1ccccc1C(=O)CSc1nnc(-c2ccccn2)n1-c1ccccc1` showed an inhibition of 5.14%.
In the case of `COc1ccc(-c2cc3ccc(OCc4nn[nH]n4)cc3oc2=O)cc1`, the inhibition is reported as 44.7% (active).
With `CC(C)=CCCC1(C)C=Cc2c(ccc3c2[nH]c2cc(O)c(C)cc23)O1` (stereo unspecified) the inhibition was 50.7% (active).
In the case of `O=C1CC(c2ccccc2)=NN1c1ccc([N+](=O)[O-])cc1`, the inhibition is reported as 45.5% (active).
With `NS(=O)(=O)c1ccc(NC(=S)NNC(=O)c2cccs2)cc1` the inhibition was -2.42%.
`COc1ccc(NC(=O)CSc2nnnn2-c2cccc(OC)c2)cc1` showed an inhibition of 1.33%.
`CCN1C(=O)N[C@@H]2C[C@H](C(=O)N3CCCC3)[C@H](C)[C@H](c3ccccc3)C[C@@H]21` showed an inhibition of 1.47%.
Work on `CCN1N=C(c2ccccc2)CCC1=O` yielded an inhibition of -0.41%.
`Cc1cccc(NC(=O)c2cc3c(C)nn(-c4ccccc4)c3s2)c1` showed an inhibition of 11.1%.
In the case of `CC(=O)Nc1ccc(C(=O)Nc2nc(-c3cc(C)n(Cc4ccccc4)c3C)cs2)cc1`, the inhibition is reported as 51.7% (active).
With `Cc1ccc(C(=O)Oc2coc(CSc3nnc(NC(=O)c4cccs4)s3)cc2=O)cc1C` the inhibition was 68.7% (active).
In the case of `CCCc1nc2c([nH]1)C(c1cccnc1)C(C#N)=C(N)O2` (stereo unspecified), the inhibition is reported as 0.75%.
For `O=C(O)c1ccccc1-c1ccccc1C(=O)Nc1ccccc1Br`, the inhibition was 1.52%.
Work on `COc1ccc(/C=C(/NC(=O)c2ccccc2)C(=O)Nc2cccc(C(=O)O)c2)cc1` yielded an inhibition of 6.11%.
With `O=C(NCCc1c[nH]c2ccccc12)OCc1cn(-c2c(F)cccc2F)nn1` the inhibition was 0.36%.
For `Cc1cccc(OCC(=O)Nc2ccc(C(=O)O)cc2NC(=O)COc2cccc(C)c2)c1`, the inhibition was 50.5% (active).
In the case of `COc1cc2ccccc2cc1C(=O)Nc1ccc(S(=O)(=O)Nc2cc(C)on2)cc1`, the inhibition is reported as 67.5% (active).
`Cc1ccc(NC(=O)CCNC(=O)c2ccc([N+](=O)[O-])cc2)cc1S(=O)(=O)N1CCOCC1` gave an inhibition of 1.24%.
For `CCOC(=O)C[C@H]1c2ccc(C(F)(F)F)cc2S(=O)(=O)N1c1ccccc1`, the inhibition was 4.3%.
For `CC(Oc1cccc(Cl)c1)C(=O)Nc1ccc(S(=O)(=O)Nc2ncccn2)cc1` (stereo unspecified), the inhibition was 8.9%.
In the case of `COc1ccccc1Cc1c(-c2ccc(F)cc2)nc2ccc(C)cn12`, the inhibition is reported as 6.12%.
`CCSc1nnc(SCC(=O)NNC(=O)c2ccccc2F)s1` showed an inhibition of 1.18%.
For `C=CCn1c(SCC(N)=O)nnc1-c1ccccc1OC`, the inhibition was 2.58%.
`CC(=O)O[C@@]1(C(C)=O)CCC2[C@H]3C=C(C)C4=CC(=O)CC[C@@]4(C)C3CC[C@]21C` (stereo partly specified) showed an inhibition of 1.96%.
`CCOc1ccc(/C=C/C(=O)N(CC)CC(=O)NCc2cccs2)cc1OC` showed an inhibition of -8.5%.
`Fc1cccc(Cc2c(-c3ccc(Cl)cc3)nc3ccc(Cl)cn23)c1` showed an inhibition of 20.9%.
In the case of `CCOC(=O)[C@]12CCCCC/C=C\1N(Cc1ccc(OC)cc1)C(=O)[C@H]2CC(=O)N1CCOCC1`, the inhibition is reported as 4.38%.
Compound `C=C(C)C#CC(Cc1ccccc1)N(CC1CC1)/C(N)=N/C(=O)OCc1ccccc1` (stereo unspecified) has an inhibition of 0.56%.
In the case of `Cc1c(Cl)cccc1NC(=O)CCC(=O)N/N=C/c1ccco1`, the inhibition is reported as -4.6%.
`Cc1ccc(-c2nc3c(C)cc(Br)cn3c2Cc2ccccc2)cc1` showed an inhibition of 10.3%.
`CC(=O)OC1CCC2(C)C(=CCC3C4CC(=O)N(O)C(=O)C4(C)CCC32)C1` (stereo unspecified) gave an inhibition of 5.82%.
With `CC(C)CNc1cccc2c1S(=O)(=O)N[C@H](C)CO2` the inhibition was 2.72%.
With `CCc1nnc(NS(=O)(=O)c2ccc(NC(=S)NC(=O)c3cccs3)cc2)s1` the inhibition was 59% (active).
`CCN(CC(=O)Nc1c(F)cccc1F)C(=O)CN1c2cccc3cccc(c23)S1(=O)=O` showed an inhibition of -4.19%.
Work on `COc1ccc(C#CCNCc2ccc(OC)cc2OC)cc1` yielded an inhibition of 7.62%.
Compound `CCC(C)C(N=C1NS(=O)(=O)c2ccccc21)C(=O)N1CCC(C)CC1` (stereo unspecified) has an inhibition of -5.03%.
In the case of `O=C(c1ccncc1)N1CC[C@H]2[C@H](CCCN2Cc2ccc(F)cc2)C1`, the inhibition is reported as -0.17%.
Work on `NS(=O)(=O)c1ccc(NC(=O)COC(=O)C2(c3ccc(F)cc3)CCCC2)cc1` yielded an inhibition of 18.1%.
In the case of `COc1cccc(CSc2nnc(-c3cccnc3)n2Cc2ccccc2)c1`, the inhibition is reported as 3.2%.
In the case of `O=C1Nc2ccccc2OC1CC(=O)N1CCCCCCC1` (stereo unspecified), the inhibition is reported as 4.22%.
Compound `Cc1ccccc1C(=O)N[C@H](C(=O)N1CCC[C@H]1C(=O)NCc1ccccc1)C(C)C` has an inhibition of 0.37%.
For `Cc1cc(N2C(=O)C(O)=C(C(=O)c3ccc(C)o3)C2c2ccc(OCc3ccccc3)cc2)no1` (stereo unspecified), the inhibition was 49.3% (active).
Compound `O=C(CCS(=O)(=O)c1ccccc1)Nc1ccc(Cl)c(Cl)c1` has an inhibition of 5.15%.
`CCCNC(=O)C1CC(=O)N(c2ccc(OCc3ccccc3)cc2)C1` (stereo unspecified) showed an inhibition of 1.21%.
Compound `CN(C(N)=NC(=O)/C=C/c1ccccc1)C(C#Cc1ccccc1)Cc1ccccc1` (stereo unspecified) has an inhibition of 3.26%.
Compound `CC(=O)c1ccc(NC(=O)c2cc(-c3cccs3)on2)cc1` has an inhibition of -1.84%.
For `CCn1cc(C(=O)NCC2COc3ccccc3O2)c2cc(OC)c(OC)cc2c1=O` (stereo unspecified), the inhibition was 53.3% (active).
In the case of `Cc1nnc(SCC(=O)NCc2cccs2)[nH]c1=O`, the inhibition is reported as 1.73%.
With `Cc1ccc(NC(=O)N2c3ccccc3SC2c2ccco2)c(C)c1` (stereo unspecified) the inhibition was 5.91%.
For `CC[C@@H](CCC(=O)N(c1ccccc1)c1ccccc1)C1CC1`, the inhibition was 1.63%.
In the case of `Cc1noc(NS(=O)(=O)c2ccc(NC(=O)C34CCC(CC3)C4)cc2)c1C`, the inhibition is reported as 2.57%.
With `O=C(COC(=O)c1ccc(Oc2ccccc2)cc1)Nc1nnc(-c2ccccc2)o1` the inhibition was 39.7% (active).
`CC(=O)N1CCCN(C2=Nc3ccccc3Sc3ccccc32)CC1` showed an inhibition of -1.49%.
With `O=C(/C=C/c1cn(-c2ccccc2)nc1-c1ccc2c(c1)OCCO2)NCCCN1CCOCC1` the inhibition was -0.21%.
`C[C@H]1CN([C@@H](C)CO)C(=O)CCCn2nncc2CO[C@@H]1CN(C)Cc1ccc(Oc2ccccc2)cc1` gave an inhibition of 1.78%.
Compound `Cc1ccc(S(=O)(=O)N2CC3C(=O)C[C@@H](c4ccccc4Cl)N(S(=O)(=O)c4ccc(C)cc4)C3CC2c2ccccc2)cc1` (stereo partly specified) has an inhibition of 8.71%.
With `NC(=O)CCN1CCN(S(=O)(=O)/C=C/c2ccccc2)CC1` the inhibition was -0.01%.
With `CC(C)c1nc(SCC(=O)Nc2cccc(C(=O)O)c2)c2c3c(sc2n1)CCCC3` the inhibition was 69.3% (active).
For `Cc1ccc([C@@H]2CC=C(C(=O)O)[C@H](c3cccc(Cl)c3)N2S(=O)(=O)c2ccc(C)cc2)cc1`, the inhibition was 77.2% (active).
For `CCOC(=O)c1cnc(SCC(=O)Nc2cccc(OC)c2)nc1N`, the inhibition was 1.08%.
In the case of `COc1cccc2sc(NNC(=O)c3nc4ccccc4s3)nc12`, the inhibition is reported as 62.5% (active).
In the case of `CSCCC1NC2(C(=O)Nc3ccc(Cl)cc32)[C@@H]2C(=O)N(C3CCCC3)C(=O)[C@H]12` (stereo partly specified), the inhibition is reported as -2.44%.
